Each structure is given as a SMILES string. Records with an inconclusive call do not appear. A number with no mark means an inactive call. Calls of active or inactive are those of the source. Calls come from the whole dose curve; as a rule, active = well fitted cell-killing curve with a large enough effect; inconclusive = small, poorly fitted or top-dose-only effect, or effect the other way; inactive = flat fitted curve, though single readings scatter.
% is set by controls: 0 for no effect and ±100 for the full control effect; potency is the fitted concentration of half-maximal effect.

In one assay the test system is Es-2. The experiment in a line: Primary qHTS to identify gynecologic anti-cancer compounds using libraries of approved drugs and bioactive compounds (AID 1345084). Note: nearly all actives have a fitted effect of over 55% in size. Conditions: Gynecologic cancer cell panel viability, ATPlite luminescence, 48 h; series mostly up to 57.5 µM; activity change, negative = cytotoxicity: at the top concentration. In outline:
(§1)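 Cell viability after 48 h drug treatment, ATPlite luminescence readout; five doses.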
In general terms: Quantitative high-throughput screening tests each substance at several concentrations.
Regarding `CC1(C)OC(=O)NC1=O`, the “activity change, negative = cytotoxicity” value is 0.364%.
The same measure, in the same setting: under `CCCCCCCCCCCCCCCCCCOCC(O)CO` (configuration not stated) stands -2.95%.
As for `CC(=O)CCC(=O)O`, the “activity change, negative = cytotoxicity” value is -0.0338%.
Regarding `C=CCn1c(=O)n([C@@H]2O[C@H](CO)[C@@H](O)[C@H]2O)c2nc(N)[nH]c(=O)c21`, the “activity change, negative = cytotoxicity” value was 5.36%.
As for `CC(=O)c1ccc2c(c1)N(CCCN(C)C)c1ccccc1S2`, the “activity change, negative = cytotoxicity” value was -6.82%.
In the case of `CC1(C)CO[C@@H](CC(=O)O)CN1`, the “activity change, negative = cytotoxicity” value was 2.38%.
With `CC(=O)Oc1c(C)c(C)c2c(c1C)CC[C@@](C)(CCC[C@H](C)CCC[C@H](C)CCCC(C)C)O2`, the “activity change, negative = cytotoxicity” value was 7.67%.
Still for that read-out and setting: under `COc1ccc2cc1Oc1ccc(cc1)C[C@H]1c3c(cc4c(c3Oc3cc5c(cc3OC)CCN(C)[C@@H]5C2)OCO4)CCN1C` stands -6.26%.
With `CC[C@H]1CN2CCc3cc(OC)c(OC)cc3[C@@H]2C[C@@H]1C[C@H]1NCCc2cc(OC)c(OC)cc21`, the Potency is 447 nM (active).
For the molecule `C[C@H](N)[C@H](O)c1cccc(O)c1`, the “activity change, negative = cytotoxicity” value was 0.466%.
As to `COC(=O)C1=C(C)NC(C)=C(C(=O)OC)C1c1ccccc1[N+](=O)[O-]`, the “activity change, negative = cytotoxicity” value is -0.377%.
The same measure, in the same setting: under `Cc1cc(O)cc2c1O[C@](C)(CCC[C@H](C)CCC[C@H](C)CCCC(C)C)CC2` stands 5.34%; under `CCN(CC)CCCC(C)Nc1c2ccc(Cl)cc2nc2ccc(OC)cc12` (configuration not stated), -27.9%.
As for `CCCCN(CCCC)CC(O)c1cc(Cl)cc2c1-c1ccc(Cl)cc1/C2=C/c1ccc(Cl)cc1` (configuration not stated), the “activity change, negative = cytotoxicity” value was -10.6%.
For `CC(=O)NC(Cc1ccccc1)C(=O)O` (configuration not stated), the Potency entry was “inactive”.
With `CC(=O)OCC(=O)[C@@]1(O)CC[C@H]2[C@@H]3CCC4=CC(=O)CC[C@]4(C)[C@H]3C(=O)C[C@@]21C`, the “activity change, negative = cytotoxicity” value was 0.135%.
As to `CC[C@@]1(c2ccccc2)NC(=O)N(C)C1=O`, the “activity change, negative = cytotoxicity” value was 4.36%.

For a further assay, the system named is HeLa. The description is as above. The conditions noted are these: Gynecologic cancer cell panel viability, ATPlite luminescence, 48 h; series mostly up to 57.5 µM; activity change, negative = cytotoxicity: at the top concentration. In outline:
as §1
On the technique in general: In ATP-based viability assays light output follows the ATP content of the culture.
As for `NC(=O)NC(=O)Cc1ccccc1`, the “activity change, negative = cytotoxicity” value is -20.1%.
On the same count and under the same terms, under `NC(=O)NNc1ccccc1` stands 1.9%.
On to `N[C@H](C(=O)O)c1ccc(O)cc1`, for which the “activity change, negative = cytotoxicity” value is 7.95% [at 25.3 µM].
The same measure, in the same setting: for `NC(=O)c1ncn([C@@H]2O[C@H](CO)[C@@H](O)[C@H]2O)n1` the value was -8.54%; for `Nc1ccc(S(=O)(=O)NC(=O)c2ccccc2)cc1`, -9.15%; for `N[C@H]1C(O)O[C@H](CO)[C@@H](O)[C@@H]1O` (some centres not stated), 1.08%.
In the case of `O=S(=O)(O)NC1CCCCC1`, the “activity change, negative = cytotoxicity” value was -0.754%.
Still for that read-out and setting: under `OC[C@H]1O[C@@H](O[C@@H]2[C@@H](CO)O[C@](O)(CO)[C@H]2O)[C@H](O)[C@@H](O)[C@H]1O` stands -1.42%; under `CN(C)CCCO[C@@H]1[C@H]2OC(C)(C)O[C@H]2O[C@@H]1C(O)CO` (some centres not stated), 5.24%.
Turning to `C[C@@H]1CC[C@@]2(OC1)O[C@H]1C[C@H]3[C@@H]4CC[C@H]5C[C@@H](O)CC[C@]5(C)[C@H]4CC(=O)[C@]3(C)[C@H]1[C@@H]2C`, the activity change, negative = cytotoxicity was 1.36% [at 6.55 µM].
In the case of `CNCCCC1c2ccccc2C=Cc2ccccc21`, the “activity change, negative = cytotoxicity” value was -20.7%.
Same read-out and setting: for `CSc1ccc2c(c1)N(CCC1CCCCN1C)c1ccccc1S2` (configuration not stated) the value was -4.96%; for `CC1=C(CC(=O)O)c2cc(F)ccc2/C1=C\c1ccc(S(C)=O)cc1` (configuration not stated), -25.1%; for `COCCOC(=O)C1=C(C)NC(C)=C(C(=O)OC/C=C/c2ccccc2)C1c1cccc([N+](=O)[O-])c1` (configuration not stated), -19.5%.
For the molecule `C[C@H]1O[C@@H](n2cc(F)c(=O)[nH]c2=O)[C@H](O)[C@@H]1O`, the “activity change, negative = cytotoxicity” value was -1.26%.
Still for that read-out and setting: under `Cc1cc(N)c2ccccc2[n+]1CCCCCCCCCC[n+]1c(C)cc(N)c2ccccc21` stands -18.5%.
Still for that read-out and setting: for `O=S(=O)(O)c1cc(I)c(O)c2ncccc12` the value was 2.71%.
The same measure, in the same setting: under `CN1[C@@H]2CC(OC(=O)[C@H](CO)c3ccccc3)C[C@H]1[C@@H]1O[C@@H]12` (some centres not stated) stands 8.73%.
Regarding `CC1(C)OC(=O)NC1=O`, the “activity change, negative = cytotoxicity” value is -9.88%.
With `CCCCCCCCCCCCCCCCCCOCC(O)CO` (configuration not stated), the “activity change, negative = cytotoxicity” value was -1.67%.
On to `CC(=O)CCC(=O)O`, for which the “activity change, negative = cytotoxicity” value is 3.18%.
On the same count and under the same terms, for `C=CCn1c(=O)n([C@@H]2O[C@H](CO)[C@@H](O)[C@H]2O)c2nc(N)[nH]c(=O)c21` the value was 3.33%; for `CC1(C)CO[C@@H](CC(=O)O)CN1`, 6.7%.
On the same count and under the same terms, under `CC(=O)Oc1c(C)c(C)c2c(c1C)CC[C@@](C)(CCC[C@H](C)CCC[C@H](C)CCCC(C)C)O2` stands -0.588%; under `COc1ccc2cc1Oc1ccc(cc1)C[C@H]1c3c(cc4c(c3Oc3cc5c(cc3OC)CCN(C)[C@@H]5C2)OCO4)CCN1C`, 6.97%.
On to `CC[C@H]1CN2CCc3cc(OC)c(OC)cc3[C@@H]2C[C@@H]1C[C@H]1NCCc2cc(OC)c(OC)cc21`, for which the Potency is 398 nM (active).
As to `C[C@H](N)[C@H](O)c1cccc(O)c1`, the “activity change, negative = cytotoxicity” value is 1.66%.
On the same count and under the same terms, for `Cc1cc(O)cc2c1O[C@](C)(CCC[C@H](C)CCC[C@H](C)CCCC(C)C)CC2` the value was -15%.
For `CCN(CC)CCCC(C)Nc1c2ccc(Cl)cc2nc2ccc(OC)cc12` (configuration not stated), the Potency result was “inactive”.
On to `CCCCN(CCCC)CC(O)c1cc(Cl)cc2c1-c1ccc(Cl)cc1/C2=C/c1ccc(Cl)cc1` (configuration not stated), for which the “activity change, negative = cytotoxicity” value was -4.64%.

(Values after PubChem BioAssay (NCATS).)
